Data on eight molecules can be found in PubChem BioAssay (NCI).

The panel holds about 83,000 compounds, 20% with a hit somewhere; the sample as a whole holds those more often.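 Compound tested at a single concentration for 48 hours in 96-well plates; a percent growth value below 10 was scored as active.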 Unmarked numbers belong to inactive results. Calls of active or inactive are those of the source.

Some test systems named below: NCI-H23 lung; NCI-H226 lung; NCI-H322M lung; HOP-62 NSCLC; NCI-H460 lung; HOP-92 NSCLC; NCI-H522 lung; 786-0 renal; COLO 205 colon; DU-145 prostate; K-562 leukemia; MALME-3M melanoma; MDA-MB-231 breast; RXF 393 renal; SF-268 CNS; SF-295 CNS; SF-539 CNS; UACC-257 melanoma; M14 melanoma; A549/ATCC NSCLC.
Holding throughout (assay): NCI-60 one-dose screen, 48 h (100 = growth as untreated, 0 = no growth, -100 = all killed)
Conditions in all cases: 10 µM unless noted

In the case of `Cc1csc(Nc2nc(-c3ccccn3)nc(C(Cl)(Cl)Cl)n2)n1`, the growth is 84.9% with NCI-H23 lung; 101% with NCI-H226 lung; 80.5% in the assay with NCI-H322M lung; 101% with HOP-62 NSCLC; 84% with NCI-H460 lung; 94.1% in the assay on HOP-92 NSCLC. Moreover, the growth is 86.7% in the assay on NCI-H522 lung; 94.8% in the assay on 786-0 renal; 92% in the assay on COLO 205 colon; 69.7% in the assay on DU-145 prostate; 87.8% in the assay on K-562 leukemia; 73.9% with MALME-3M melanoma. For the same molecule, the growth with MDA-MB-231 breast was 80.3%; in the assay on RXF 393 renal it was 91.4%; in the assay with SF-268 CNS, 82.8%; in the assay on SF-295 CNS it was 91%; in the assay with SF-539 CNS, 94.2%; in the assay with UACC-257 melanoma, 78.8%. In the assay on M14 melanoma, the growth is 83.7%.

Turning to `Cn1cc(-c2csc(-c3c[nH]c4ccccc34)n2)c2cnccc21`, the growth was 85.5% in the assay with NCI-H23 lung; 87.7% with NCI-H226 lung; 90.2% with NCI-H322M lung; 8.92% (active) in the assay with HOP-62 NSCLC; -17.7% (active) in the assay on NCI-H460 lung; 72.7% in the assay on HOP-92 NSCLC. In addition, the growth was -39.6% (active) in the assay on NCI-H522 lung; -87% (active) with 786-0 renal; -37.3% (active) in the assay with COLO 205 colon; 20.9% with DU-145 prostate; -28.1% (active) with K-562 leukemia; -79% (active) in the assay on MALME-3M melanoma. In addition, the growth in the assay on MDA-MB-231 breast is -37.4% (active); in the assay with RXF 393 renal, -84% (active); in the assay with SF-268 CNS, 54.6%; with SF-295 CNS, -69.7% (active); in the assay on SF-539 CNS, -88.4% (active); in the assay with UACC-257 melanoma it was 90.9%.

As to `Cc1ccc(C[P+](c2ccccc2)(c2ccccc2)c2ccccc2)cc1`, the growth with NCI-H23 lung is -9.16% (active); in the assay on NCI-H226 lung it was 16.1%; in the assay on NCI-H322M lung, 38.8%; with HOP-62 NSCLC it was 13.5%; with NCI-H460 lung, 3.04% (active); in the assay with HOP-92 NSCLC it was -0.267% (active). Moreover, the growth in the assay on NCI-H522 lung is 10.3%; in the assay with 786-0 renal it was 25.6%; in the assay with COLO 205 colon, -15.5% (active); with DU-145 prostate, 7.44% (active); with K-562 leukemia, 2.1% (active); in the assay on MALME-3M melanoma, 10.1%. Also, the growth is 18.7% in the assay with MDA-MB-231 breast; 16.6% with RXF 393 renal; 15.5% in the assay on SF-268 CNS; 2.31% (active) in the assay on SF-295 CNS; 16.3% in the assay on SF-539 CNS; 3.36% (active) in the assay with UACC-257 melanoma. In the assay on M14 melanoma, the growth was 5.62% (active).

For the molecule `O=C(C[C@]1(O)C(=O)Nc2ccccc21)c1cccc(C(F)(F)F)c1`, the growth was 92.5% in the assay on NCI-H23 lung; 86.3% with NCI-H226 lung; 84.4% in the assay on NCI-H322M lung; 78.8% in the assay with HOP-62 NSCLC; 97.4% with NCI-H460 lung; 77.3% in the assay with HOP-92 NSCLC. Moreover, the growth in the assay on NCI-H522 lung was 87.1%; with A549/ATCC NSCLC, 99.2%; in the assay on 786-0 renal, 95.7%; with DU-145 prostate, 99.2%; in the assay on K-562 leukemia it was 96%; with MALME-3M melanoma, 83.1%. Moreover, the growth in the assay with MDA-MB-231 breast was 91%; in the assay on RXF 393 renal, 101%; in the assay on SF-268 CNS, 85.8%; in the assay with SF-295 CNS it was 96.3%; in the assay with SF-539 CNS, 88%; in the assay on UACC-257 melanoma, 99.7%. Also, the growth with M14 melanoma was 93.1%.

Consider `N#Cc1nc(-c2ccc(F)cc2)oc1S(=O)(=O)N1CCOCC1`, for which the growth in the assay on NCI-H23 lung was 70.3%; in the assay with NCI-H226 lung, 81.7%; in the assay on NCI-H322M lung, 102%; in the assay on HOP-62 NSCLC, 101%; with NCI-H460 lung it was 107%; in the assay with HOP-92 NSCLC, 94.6%. For the same molecule, the growth with NCI-H522 lung is -33.8% (active); in the assay on 786-0 renal it was 87.6%; in the assay with COLO 205 colon, -36.4% (active); in the assay with DU-145 prostate, 93.8%; in the assay on K-562 leukemia, 7.52% (active); with MALME-3M melanoma it was 1.99% (active). Further, the growth with MDA-MB-231 breast was 83.2%; with RXF 393 renal it was -27.8% (active); in the assay on SF-268 CNS, 114%; with SF-295 CNS it was 104%; in the assay with SF-539 CNS, 66.7%; in the assay with UACC-257 melanoma, 93.9%.

Take `O=C(Nc1nc2ccc(C(=O)N3CCN(/C=C/c4ccccc4)CC3)cc2s1)c1ccc(NCCc2ccccc2)c([N+](=O)[O-])c1`: the growth with NCI-H23 lung is 51%; in the assay with NCI-H226 lung, 62.1%; in the assay on NCI-H322M lung it was 82.8%; in the assay with HOP-62 NSCLC it was 58.4%; in the assay with NCI-H460 lung, 16.5%; in the assay on HOP-92 NSCLC, 51.8%. Besides, the growth with NCI-H522 lung was 48.3%; in the assay on 786-0 renal, 69.7%; in the assay with COLO 205 colon it was 18.5%; in the assay with DU-145 prostate it was 70.7%; in the assay on K-562 leukemia, -18.7% (active); in the assay with MALME-3M melanoma it was -0.217% (active). In addition, the growth in the assay with MDA-MB-231 breast is 66%; with RXF 393 renal, 53.2%; in the assay on SF-268 CNS, 63.2%; in the assay with SF-295 CNS, 45.7%; with SF-539 CNS, 71.7%; in the assay with UACC-257 melanoma, 37.3%. The growth with M14 melanoma was 12.9%.

On to `O=CN1N=C(c2cccc(Nc3ccnc4cc(Cl)ccc34)c2)CC1c1ccccc1` (stereo not given), for which the growth is 4.34% (active) with NCI-H23 lung; 38.3% in the assay with NCI-H226 lung; 71.8% with NCI-H322M lung; 37.2% in the assay with HOP-62 NSCLC; 7.29% (active) with NCI-H460 lung; 18.9% in the assay on HOP-92 NSCLC. The growth is -25.8% (active) in the assay on NCI-H522 lung; 21.3% with A549/ATCC NSCLC; 18.9% in the assay with 786-0 renal; 6.74% (active) in the assay on DU-145 prostate; 18.3% in the assay with K-562 leukemia; 53.2% in the assay on MALME-3M melanoma. Also, the growth in the assay with MDA-MB-231 breast was 7.27% (active); in the assay on RXF 393 renal it was -5.98% (active); in the assay on SF-268 CNS, 36.9%; with SF-295 CNS, 2.56% (active); with SF-539 CNS it was -7.47% (active); in the assay with UACC-257 melanoma, 66.9%. Also, the growth in the assay on M14 melanoma was 23.6%.

As to `O=C1Nc2ccc(C(=O)O)cc2/C1=N/c1nnc(Sc2ccccc2)s1`, the growth in the assay on NCI-H23 lung is 104%; with NCI-H226 lung it was 98.5%; in the assay with NCI-H322M lung, 116%; with HOP-62 NSCLC, 95%; in the assay on NCI-H460 lung, 107%; in the assay on HOP-92 NSCLC, 102%. Besides, the growth is 94.3% in the assay with NCI-H522 lung; 102% in the assay on 786-0 renal; 124% in the assay with COLO 205 colon; 110% in the assay on DU-145 prostate; 96.2% with K-562 leukemia; 113% in the assay with MALME-3M melanoma. The growth in the assay on MDA-MB-231 breast was 106%; in the assay with RXF 393 renal, 117%; with SF-268 CNS, 96.4%; in the assay on SF-295 CNS it was 102%; in the assay on SF-539 CNS, 96.8%; in the assay on UACC-257 melanoma, 107%. The growth with M14 melanoma is 104%.
